Screening data as filed in PubChem.
Hits are enriched below; roughly 3.7% of the tested compounds scored in any of these assays.
HTT promoter inh: HTT promoter inhibition; HEK293 HTT promoter firefly luciferase reporter, 24 h; Potency, µM (doses to about 57.5 µM), without a hit: at the top dose activity change, negative = inhibition, usual class: inhibitors; 48,000 tested, 0.93% active; note: potency is the fitted concentration of half-maximal effect; nearly all actives have a fitted effect of over 50% in size
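Firefly luciferase signal from promoter-reporter HEK293 cells was scaled between vehicle (0%) and zero RLU (-100%). Compounds were tested at final concentrations of up to 57.5 uM over 24 h at 37 degrees C. PTC124 at 50 uM final served as control inhibitor.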
HTT-AS act: activates huntingtin-antisense promoter activity | HEK293 HTT-AS promoter firefly luciferase reporter, 24 h; response scale: percent change from vehicle, -100% = no light | Potency, µM (series often up to 57.5 µM), inactives show top-dose activity change, positive = activation, most hits filed as activators | 48,000 tested, 0.24% active; note: potency is the fitted concentration of half-maximal effect; nearly all actives have a fitted effect of over 55% in size
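Luminescence was read after Dual-Glo reagent and a 10 min room-temperature incubation. Values were normalized to vehicle (0% activity) and zero RLU (-100% activity). Reporter HEK293 cells had been exposed to compounds (up to 57.5 uM final) for 24 h.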
DRV1 agonist: GPR32 (DRV1) agonism, beta-arrestin recruitment | O75388 | CHO-K1 GPR32 beta-arrestin PathHunter luminescence, 90 min; zero percent set by DMSO-only wells | activation, % at 76.9 µM | 48,000 tested, 2.5% active;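 active = activation of at least 60% and not above a set upper limit, about 1 call in 100 departs from these limits; inconclusive = activation of 40% to 60%, or above that upper limit; inactive = activation under 40%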; note: 0% is about no effect
Target sequence (O75388 whole entry, looked up): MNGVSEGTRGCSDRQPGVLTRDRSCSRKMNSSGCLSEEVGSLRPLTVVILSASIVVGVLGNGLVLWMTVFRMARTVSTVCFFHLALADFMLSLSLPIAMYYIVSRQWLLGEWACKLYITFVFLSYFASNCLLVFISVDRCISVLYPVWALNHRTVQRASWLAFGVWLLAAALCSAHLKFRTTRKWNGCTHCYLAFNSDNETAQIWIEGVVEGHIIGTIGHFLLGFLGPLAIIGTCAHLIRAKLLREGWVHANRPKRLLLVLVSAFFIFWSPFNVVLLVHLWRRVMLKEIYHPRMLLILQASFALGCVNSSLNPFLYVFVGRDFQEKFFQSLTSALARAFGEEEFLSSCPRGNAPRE
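Agonism was scored by beta-Gal fragment complementation (chemiluminescent read, 1 h detection at ambient temperature) reporting beta-arrestin binding to GPR32 in engineered CHO-K1 cells. Compound treatment lasted 90 min at 37 C, normalized to a DMSO basal control.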
Numbers without * were called inactive; ? = inconclusive; . = no result shown; [ ] = another dose, or the depositor's remark. Unless noted, calls come from the whole dose curve; as a rule, active = well fitted curve in the direction sought with a large enough effect; inconclusive = small, poorly fitted or top-dose-only effect, or another doubt; inactive = no such curve, though single readings can be large; an effect the other way counts as inactive or inconclusive.

SMILES	HTT promoter inh	HTT-AS act	DRV1 agonist
Cc1oc(-c2ccc(C(=O)NCc3ccccc3Cl)cc2)nc1CN1CCc2ccccc21	14µM*	-34%	-2
COC(=O)c1ccccc1NC(=O)Cn1c(=O)cc(C)c2c(C)nn(C)c21	?	-26%	-7
NC(=O)CC[C@@H]1NC(=O)[C@H](Cc2ccccc2)NC(=O)[C@H](Cc2ccc(O)cc2)NC(=O)CCSSC[C@@H](C(=O)N2CCC[C@H]2C(=O)N[C@@H](CCCN=C(N)N)C(=O)NCC(N)=O)NC(=O)[C@H](CC(N)=O)NC1=O	7%	-8%	10
CC1=C(c2ccc(C)c(C)c2)S(=O)(=O)N=C1N1CCC(C(=O)Nc2ccc(Cl)cc2)CC1	-21%	-25%	16
COc1ccccc1Nc1nn2c(=O)c3ccc(C(=O)NCCC4=CCCCC4)cc3nc2s1	10µM*	-88%	30
COc1ccc(C=CC(=O)Nc2ccccc2C(=O)O)cc1OC	?	-85%	.
CCCCN(CC)C(=O)c1c[nH]c2ccc(S(=O)(=O)N(C)c3ccc(Cl)cc3)cc2c1=O	-26%	-36%	91*
Cc1ccc(S(=O)(=O)C2(C(=O)Nc3ccc(Cl)c(C(F)(F)F)c3)CC2)cc1	-3%	-16%	7
CCCCCCCCCCCCc1ccc(S(=O)(=O)Nc2nncs2)cc1	1%	-1%	.
COc1ccc(OCc2ccc(-c3nc(C#N)c(NCc4ccccc4)o3)o2)cc1	24%	6%	-27
Cc1cccc(Cn2nnc(C(=O)Nc3cc(C)ccc3C)c2N)c1	?	-27%	16
Cc1cc(NC(=O)c2cc(-c3cccc(Cl)c3)on2)nn1Cc1ccc(Cl)cc1	1.6µM*	-41%	3
Cc1cc(C)cc(-n2ccnc(NCc3ccc(F)cc3)c2=O)c1	-38%	-20%	-6
Cc1cccc(N2CCN(c3ncnc4c3nc3n4CCCCC3)CC2C)c1 (stereo unspecified)	5µM*	-93%	-3
Cc1ccc(S(=O)(=O)NCCc2csc3nc(-c4ccccc4C)nn23)cc1	-20%	-23%	80*
Cc1cc(CN2CCN(c3c(Br)cnc4nc(-c5ccc(N6CCN(C)CC6)cc5)[nH]c34)CC2)no1	-3%	-19%	.
CCOC(=O)c1cccc(Nc2nc(C(=O)OCC)nc3ccccc23)c1	?	-25%	-9
Clc1cccc(N2CCN(c3ncnc4c3nc3n4CCCCC3)CC2)c1	10µM*	-61%	32
CN(C)CCNc1ncnc2c1cnn2-c1cccc(Cl)c1	-2%	15%	87*
COc1ccccc1C(=O)N1c2ccccc2C(C)(c2ccc(Cl)cc2)CC1(C)C (stereo unspecified)	25µM*	-50%	-24
CC1=C(C(=O)Nc2cccnc2)C(c2ccc(F)cc2)n2nc(SCc3ccccc3)nc2N1 (stereo unspecified)	-9%	-4%	-20
CC[C@@H]1C(=O)N(C)c2cnc(Nc3ccc(C(=O)NC4CCN(C)CC4)cc3OC)nc2N1C1CCCC1	-11%	-26%	.
N#Cc1c(NC(=O)c2cccc3ccccc23)sc2c1CCCC2	-30%	-32%	.
CC1=C(C(=O)OC2CCCCCC2)C(c2ccccc2Cl)CC(=O)N1 (stereo unspecified)	?	-33%	-8
Clc1cccc(-n2ncc3c(NCCCc4ccccc4)ncnc32)c1	-24%	-8%	?
SMILES	HTT promoter inh	HTT-AS act	DRV1 agonist
COc1ccc(OC)c(NS(=O)(=O)c2ccc3[nH]c4c(c3c2)CCCCC4)c1	?	-32%	2
CCCCNC(=O)Cn1c(=O)cc(C)c2c(C)nn(-c3cccc(Cl)c3C)c21	-17%	-3%	8
CCc1ccc(NC(=O)C(CC)n2c(=O)c(-c3ccccc3NC(C)=O)nc3ccccc32)cc1 (stereo unspecified)	14µM*	-35%	-1
O=[N+]([O-])c1cn2c(n1)OC[C@@H](OCc1ccc(OC(F)(F)F)cc1)C2	-9%	-13%	.
COc1ccc(-c2cn3c(n2)sc2cc(C(=O)NC(C)C45CC6CC(CC(C6)C4)C5)ccc23)cc1 (stereo unspecified)	33%	?	-8
COc1ccc(C(=O)NCCc2csc(-c3ccc(Cl)cc3)n2)c(OC)c1	?	-23%	70*
CC(C)c1ccc(Nc2c(-c3ccc(N(C)C)cc3)nc3cnccn23)cc1	9%	-1%	1
Cc1ccc(Nc2c(-c3ccc(N(C)C)cc3)nc3ccccn23)cc1	72%	2µM*	-23
CCCSc1nnc(NC(=O)c2cc(=O)c3ccccc3o2)s1	15%	17%	4
CC1=C(c2ccc(C(C)C)cc2)S(=O)(=O)N=C1N1CCC(C(=O)NCCc2ccco2)CC1	?	-28%	64*
CC1(C)CC(=O)c2c(C(F)(F)F)nn(-c3ccc(C(N)=O)c(NC4CCC(OC(=O)CN)CC4)c3)c2C1 (stereo unspecified)	?	-61%	.
COc1ccc(NCc2cccn2-c2nnc(N3CCC(C)CC3)s2)c(OC)c1	?	-81%	-20
Cc1ccc(N(C)S(=O)(=O)c2ccc3[nH]c4c(c3c2)CCCC4)cc1	-11%	-20%	109*
CC(C)COc1ccc(C(=O)N2CCCCC2CCN2CCOCC2)cc1 (stereo unspecified)	-8%	-5%	-2
Cc1cc(NC(=O)c2cc(-c3ccc(Cl)cc3)on2)nn1Cc1ccc(Cl)cc1	-26%[11.5 µM]	-33%	4
Cc1cccc(-c2nc(SCC(=O)NCC3CCCO3)c3c(=O)n(C)c(=O)n(C)c3n2)c1 (stereo unspecified)	13%	5%	-6
CCCOc1ccc(C2=NC(c3ccc(F)cc3)=Nc3ccc(OC)cc3N2)cc1	-13%	-4%	-9
Cc1ccc(C)c(Cn2c(SCC(=O)N(C)Cc3ccccc3)nc3ccccc32)c1	-27%	-21%	-43
CCCOC(=O)c1cccc(Nc2nc(C(=O)OCC)nc3ccccc23)c1	?	-51%	93*
O=C(NCCc1ccc(Cl)cc1)c1cc2c(s1)-c1ccccc1OC2	-12%	-22%	62*
CCCS(=O)(=O)c1c(S(=O)(=O)CCC)c2cc(C(C)(C)C)ccn2c1C(=O)c1ccc(OC)c(OC)c1	-22%	-21%	-23
O=C1Nc2ccccc2Oc2cc(Oc3cccc(Cl)c3)ccc21	-12%	-20%	91*
O=C(Cn1c(=O)oc2cc(S(=O)(=O)NC3CCCC3)ccc21)Nc1ccc(F)c(F)c1	?	-26%	91*
NC(=O)CSc1nc2ccc(NC(=O)COc3ccccc3)cc2s1	-8%	?	70*
N[C@@H](Cn1ccc(=O)c(O)c1)C(=O)O	.	.	-5
SMILES	HTT promoter inh	HTT-AS act	DRV1 agonist
Cc1nn(-c2ccccc2)c2nc(C3CC3)cc(C(=O)Nc3cccc(F)c3)c12	?	-38%	-4
CCOC(=O)c1nc(Nc2cccc(C)c2)c2ccccc2n1	?	-25%	-5
NS(=O)(=O)c1cc2c(cc1Cl)CN(C1CCCCC1)C2=O	9%	8%	-30
CCc1ccc(NS(=O)(=O)c2ccc3[nH]c4c(c3c2)CCCCCC4)cc1	?	-21%	40
CCc1cccc(C)c1Nc1c(-c2cccc(O)c2)nc2cnccn12	-18%	-22%	?
CCS(=O)(=O)N1CC(=O)N(c2cccc(C)c2C)C(C)(C(=O)NC2CCCCC2)C1 (stereo unspecified)	4%	0%	7
